High-throughput results: PubChem, National Center for Advancing Translational Sciences (NCATS)
VP16 counter = inhibits Gal4-VP16 luciferase reporter, ROR gamma counter-screen | Drosophila S2 Gal4-VP16 UAS-luciferase, luminescence, 20 h | Potency, µM (highest dose often 53.6 µM), for inactives: top-dose activity, negative = inhibition, actives largely listed as inhibitors | actives 3.5% (n = 310,000);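 note: Gal4-VP16 expression switched on by copper sulfate through the metallothionein promoter; nearly all actives have a fitted effect of over 50% in size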
ELG1 DNA repair = blocks ELG1-dependent DNA repair in HEK293T cells. HEK293T ELG1-luciferase reporter, luminescence, 16 h; DNA damage induced by 5-fluorouridine. Potency, µM (highest dose often 46.1 µM), for the others: top-dose activity change, negative = inhibition, hits mostly inhibitors. actives 2.3% (n = 330,000); note: nearly all actives have a fitted effect of over 55% in size
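Quantitative HTS, concentration-response format. 2,000 cells/well co-treated with 5-fluorouridine and compound, 16 hr in 5% CO2 at 37 °C; ONE-Glo luminescence read after 30 min.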
TDP1 cell noCPT = qHTS for Inhibitors of human tyrosyl-DNA phosphodiesterase 1 (TDP1): qHTS in cells in absence of CPT; Potency, µM (highest dose often 46.2 µM), without a hit: top-dose activity change, negative = growth inhibition, usual class: inhibitors; actives 15% (n = 420,000); DT40 Tdp1-/- hTDP1 cells, no CPT, ATP luminescence, 48 h; AID 686978, 2013; note: nearly all actives have a fitted effect of over 55% in size
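Cells were dispensed at 400 per well, compounds added by pin tool, plates incubated ≥48 hr at 37 °C, then CellTiter-Glo added for 30 min at room temperature before luminescence reading. Line: DT40 Tdp1-/- complemented with hTDP1; camptothecin omitted.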
ALOX12 inh = inhibitors of human 12S-lipoxygenase ALOX12 | P18054 | purified 12hLO, xylenol orange hydroperoxide absorbance | Potency, µM (series often up to 108 µM), for the others: at the top dose activity change, negative = inhibition, actives largely listed as inhibitors | actives 1.1% (n = 580,000) | AID 1671190
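Purified human 12hLO (150 nM final) in 25 mM Hepes, 0.01% Triton X-100, pH 7.0 was preincubated 15 min at room temperature with compound. Then 40 uM arachidonic acid was added, 30 min. Hydroperoxide was read by Fe-XO absorbance ratio 573/405 nm.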
RORgamma inh = ROR gamma (mouse) transcription inhibition; actives 5.4% (n = 310,000); Potency, µM (top dose mostly 53.6 µM), for inactives: at the highest dose activity change, negative = inhibition, actives largely listed as inhibitors; Drosophila S2 Gal4-RORgamma UAS-luciferase reporter, 20 h; AID 2551; P51450; note: nearly all actives have a fitted effect of over 60% in size
Target sequence (P51450 whole entry, looked up, the tested form may be a part): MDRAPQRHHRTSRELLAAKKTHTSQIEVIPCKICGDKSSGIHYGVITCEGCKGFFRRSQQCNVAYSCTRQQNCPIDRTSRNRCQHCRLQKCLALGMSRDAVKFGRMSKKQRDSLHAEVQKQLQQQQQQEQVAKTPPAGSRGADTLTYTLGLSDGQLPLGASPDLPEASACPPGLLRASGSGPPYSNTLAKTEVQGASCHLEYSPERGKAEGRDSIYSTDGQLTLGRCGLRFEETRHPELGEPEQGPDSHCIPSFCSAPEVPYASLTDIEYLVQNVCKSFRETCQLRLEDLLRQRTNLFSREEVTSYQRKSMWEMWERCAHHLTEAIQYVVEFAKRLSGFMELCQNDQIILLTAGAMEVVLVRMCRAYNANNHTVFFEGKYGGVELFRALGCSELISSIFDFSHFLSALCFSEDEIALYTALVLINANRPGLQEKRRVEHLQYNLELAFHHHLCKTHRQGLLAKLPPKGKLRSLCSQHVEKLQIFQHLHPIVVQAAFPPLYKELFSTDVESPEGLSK
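Schneider cells (Drosophila), stable Gal4 DBD–ROR gamma + UAS-luc; 1 hr cmpd preincubation; Cu2+ induction 700 uM final; 20 hr ambient; luminescence.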
DT40 TDP1 CPT = growth inhibition of DT40 Tdp1-/-;hTDP1 cells with camptothecin (screen for TDP1 inhibitors); actives 12% (n = 420,000); chicken DT40 Tdp1-/-;hTDP1 cells + 20 nM CPT, ATP luminescence, 48 h; Potency, µM (doses to about 46.2 µM), for inactives: top-dose activity change, negative = growth inhibition, most hits filed as inhibitors; AID 686979; note: nearly all actives have a fitted effect of over 55% in size
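Chicken DT40 Tdp1-/- cells stably complemented with human TDP1 were seeded at 400 cells/well in medium containing 20 nM camptothecin, exposed to pin-transferred compounds, and grown at 37 °C for at least 48 hr. Viability was read as ATP luminescence.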
Numbers without * were called inactive; ? = inconclusive; . = no result shown; [ ] = remark or other dose. This is a sample that favours compounds with a hit; in the whole collection about 15% have one here. Calls come from the whole dose curve; as a rule, active = well fitted curve in the direction sought with a large enough effect; inconclusive = small, poorly fitted or top-dose-only effect, or another doubt; inactive = no such curve, though single readings can be large; an effect the other way counts as inactive or inconclusive. % is set by controls: 0 for no effect and ±100 for the full control effect; potency is the fitted concentration of half-maximal effect.

SMILES	VP16 counter	ELG1 DNA repair	TDP1 cell noCPT	ALOX12 inh	RORgamma inh	DT40 TDP1 CPT
COc1ccc(-c2nc(Cn3c(SCc4ccc(F)cc4)nc4cccnc43)c(C)o2)cc1	.	.	2.6µM*	-5%	.	2.9µM*
CCc1ccc(C(=O)NC2CCN(c3cc(-c4ccccc4)[nH]n3)CC2)cc1	.	.	.	21%	.	.
COc1cc(OC)c(OC)cc1CN1CCc2nc(N(C)C)[nH]c(=O)c2CC1	.	.	.	26%	.	.
CC(=O)c1cccc(NC(=O)Cc2csc(-n3nc(C)c(Cc4ccccc4)c3C)n2)c1	.	.	.	-10%	.	.
Fc1ccc(C(CCCn2nnc(-c3cccnc3)n2)c2ccc(F)cc2)cc1	?	-21%	21µM*	?	-22%	16µM*
COC(=O)[C@H](Cc1ccc(OC)cc1)NC(=O)[C@@H]1CN(C(=O)NC(C)C)CCN1C(=O)C1CCCCC1	.	.	.	16%	.	.
COc1cccc(N2CCN(C(=O)c3cnn(-c4cccc(F)c4)c3-n3cccc3)CC2)c1	.	.	.	-68%	.	.
N#Cc1ccc(NC(=O)CNc2cc(S(=O)(=O)N3CCCCC3)ccc2N2CCCCC2)cc1	.	.	.	16µM*	.	.
COc1ccc(C)cc1NC(=O)c1oc2ccc(S(=O)(=O)N3CCC4(CC3)OCCO4)cc2c1C	.	.	?	-13%	.	?
O=C1NC(=NC2CCCC2)C2(CCCN(CC3CC3)C2)N1c1cc(F)cc(F)c1 (stereo not given)	.	.	.	0%[6.33 µM]	.	.
COc1ccc(NC(=O)Nc2c(C)n(C)n(-c3ccccc3)c2=O)cc1OC	-6%	11%	19%	2%	-26%	14%
O=S1(=O)c2ccccc2N=NN1Cc1ccc(Cl)c(Cl)c1	18%	.	.	.	-1%	.
COc1cccc(NC(=O)c2cnc(SCC(=O)N3CCOCC3)n(C)c2=O)c1	.	.	15µM*	5%	.	15µM*
CCC(=O)Nc1cc(-c2cc3ccccc3oc2=O)ccc1OC	10%	?	?	-1%	0%	-27%
COCCOC(=O)/C(C#N)=C\c1cc(C)c(O)c(C)c1	.	.	.	39%	.	.
CC(C)NC(=O)Nc1cccc(C(=O)NC(C)c2cccc(Cl)c2)c1 (stereo not given)	.	.	.	-43%	.	.
O=C(CCCSc1nc2ccccc2[nH]1)N1CCN(c2ccccc2)CC1	-3%	23µM*	?	?	1%	?
Cc1ccc(/C=N/NC(=O)C2COc3ccccc3O2)s1 (stereo not given)	.	16%	1.6µM*	-14%	.	1.2µM*
COc1cccc(-n2c(SCC(=O)Nc3cccc(Cl)c3)nc3c(oc4ccccc43)c2=O)c1	.	.	-5%	-23%	.	?
COc1ccc(-c2noc([C@@H]3CCCN3C(=O)Cc3cccc(C)c3)n2)cc1	.	.	.	9%	.	.
COc1cc(S(=O)(=O)Nc2ccc(C(C)=O)cc2)ccc1NC(C)=O	.	.	.	-42%	.	.
CCCCn1nc(C(=O)N[C@@H](CCSC)c2nc3ccccc3[nH]2)c2ccccc2c1=O	23%	.	?	221%	7%	26µM*
CS(=O)(=O)N1C[C@H]2CCN(C(=O)c3cc(F)ccc3F)C[C@H]21	.	.	.	25%	.	.
Cc1ccc(C2c3c(-c4cc(C)ccc4O)n[nH]c3C(=O)N2Cc2ccco2)cc1 (stereo not given)	.	.	?	1%	.	23µM*
COc1ccc(/C=C2\C(=O)ON=C2c2ccccc2)cc1	-15%	?	21µM*	?	2%	?
SMILES	VP16 counter	ELG1 DNA repair	TDP1 cell noCPT	ALOX12 inh	RORgamma inh	DT40 TDP1 CPT
Cc1cccc(NC(=O)c2sc(-n3nc(C)c(CCC(C)C)c3C)nc2C)c1C	.	.	21µM*	3%	.	?
COc1ccc(C(=O)Nc2cccc3ccc(C)nc23)cc1Cl	.	.	.	7%	.	.
CC(C)C(=O)Nc1ccc(F)c(F)c1	.	.	.	-9%	.	.
Cc1ccc(/C=C2/C(=O)N(c3ccccc3)C(=S)N2C)o1	?	?	23µM*	?	29%	?
CC(C)(C)OC(=O)N(CCc1ccccc1)Cc1ccc(OCc2cccc(NC(=O)C3CCC3)c2)cc1	.	.	15µM*	12%	.	21µM*
CC(C)C[C@H](NC(=O)c1nc[nH]c1C(=O)NCc1ccc(CNC(=O)OC(C)(C)C)cc1)C(=O)OCc1ccccc1	?	?	21µM*	6%	11µM*	?
Cc1cccc(C(=O)Nc2nc(C)c(C(=O)Nc3ccc4c(c3)CCC4)s2)c1	?	?	?	?	?	23µM*
COC(=O)c1cc2c(ccn2-c2ccc(F)cc2)n1Cc1ccc(OC(C)=O)cc1	0%	21%	?	?	-10%	?
O=C(CCC(=O)N1CC2CCCN2c2ccccc21)NCc1cccc(Cl)c1 (stereo not given)	.	.	7.3µM*	?	.	15µM*
CCC(C)(C)NC(=O)CC(NC(N)=O)c1ccccc1C (stereo not given)	.	.	.	8%	.	.
CC(=O)NCc1cn[nH]c1-c1ccc(Cl)cc1	.	.	.	8%	.	.
O=C1C=C(c2ccccc2Oc2ccccc2)C[C@@H](c2ccc3c(c2)OCO3)C1	.	6.5µM*	?	-3%	.	16µM*
C=CCOc1ccccc1CNc1ccc2c(c1)OCCO2	?	?	12µM*	.	4.5µM*	15µM*
COc1ccc2[nH]c3c(c2c1)CCN1C(=O)C(CC(=O)NCCN2CCOCC2)C[C@H](C(=O)N2CCCCC2)[C@@]31CCc1ccccc1 (stereo not given in full)	.	16%	?	0%	.	?
CCN(CC)C(=O)[C@H]1C[C@H](CC(=O)NC/C=C(\C)CCC=C(C)C)C(=O)N2CCc3c([nH]c4cc(CCC(=O)N(C)C)ccc34)[C@]12C	.	?	15µM*	.	.	16µM*
Cc1ccccc1CNC(=O)Cn1ccc2c(C)nn(C)c2c1=O	.	.	.	3%	.	.
O=C(NC1CC1)C1CCN(Cc2ccc(Cl)cc2)CC1	.	.	.	-13%	.	.
COC(=O)c1[nH]c2ccc(C)cc2c1NC(=O)NC1CCCCC1	9%	-15%	0%	0%	-12%	9%
Cc1ccc(NC(=O)CN2C(=O)N/C(=C/c3ccc(C)o3)C2=O)cc1	?	8%	-2%	35µM*	32%	-14%
COC(=O)NC1(C(F)(F)F)C(=O)Nc2c1c(=O)n(C)c(=O)n2C (stereo not given)	1%	14%	2%	13%	3%	-4%
